Bioassay records (PubChem)
A selection: hits, their analogues and other compounds. The true share with any hit is near 2.5%.
CASP6 VEID inh: human caspase-6 inhibitors, primary screen, biochemical, VEID-R110 fluorescence, single point, set 2 | P55212 | purified caspase-6, Z-VEID-R110 cleavage fluorescence | inhibition, % at 12.5 µM | 0.53% of 350,000 active | AID 686996, 2013;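 active = mean inhibition across replicates at least about 35%, with every replicate also reaching that limit, limit read from the data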;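 also: 0% = median of neutral control wells and 100% = no fluorescence left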
Ecoli rRNA inh: reduced GFP signal of wild-type E. coli, primary screen, bacterial rRNA inhibitor project, GFP/RFP fluorescence, OD600, single point | E. coli WT GFP vs humanized-ribosome RFP mutants, 24 h; hits give low values; DMSO median 0, no signal -100 | 1.6% of 350,000 active | AID 720706, 2013 | GFP signal change (wild-type ribosome), % (no concentration beside the values);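 active = significant combined selectivity score with lowered wild-type GFP, culture density cut under 30%, mutant RFP and density less affected; inactive = any of these conditions unmet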
RAD52 anneal inh: RAD52 DNA annealing inhibitors, primary screen, biochemical, FRET, single point, set 2 | recombinant RAD52 DNA annealing, FRET fluorescence | inhibition, % at 18.7 µM | 0.46% of 360,000 active;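 active = every replicate showing at least 50% inhibition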
Target sequence (P43351 whole entry, looked up): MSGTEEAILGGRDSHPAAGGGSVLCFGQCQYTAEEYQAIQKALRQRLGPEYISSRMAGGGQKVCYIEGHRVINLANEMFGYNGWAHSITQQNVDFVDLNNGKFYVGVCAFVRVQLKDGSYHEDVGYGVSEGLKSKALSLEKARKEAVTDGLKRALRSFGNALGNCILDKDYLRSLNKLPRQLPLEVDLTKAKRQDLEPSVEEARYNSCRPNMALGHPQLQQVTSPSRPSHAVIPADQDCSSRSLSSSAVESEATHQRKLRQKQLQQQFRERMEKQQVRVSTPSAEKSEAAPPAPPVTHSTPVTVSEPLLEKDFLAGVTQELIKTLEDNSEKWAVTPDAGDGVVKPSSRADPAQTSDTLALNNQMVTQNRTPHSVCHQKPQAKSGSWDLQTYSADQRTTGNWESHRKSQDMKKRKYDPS
NSD2 HMT inh: NSD2 histone methyltransferase inhibitors, primary screen, biochemical, AlphaScreen, single concentration, set 2; Histone-lysine N-methyltransferase NSD2 (Homo sapiens), O96028; NSD2 peptide methylation, 120 min; inhibition, % at 12.5 µM; 0.54% of 310,000 active; in the data active = inhibition above about 50%
AF4-AF9 inh: inhibitors of AF4 peptide binding to AF9, primary screen, biochemical, AlphaScreen, biotin-AF4 peptide, FLAG-AF9, single point; Protein AF-9 (Homo sapiens), P42568; inhibition, % at 10 µM; 0.47% of 350,000 active;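 active = every replicate reaching a set inhibition limit, whatever the replicate mean, cut at about 25% in these data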;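 also: 0% = plate neutral control median and 100% = total signal loss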
* marks the source's active call; other numbers are inactive results; u = inconclusive; x = no result given; ! = not confirmed by another sample.

SMILES | CASP6 VEID inh | Ecoli rRNA inh | RAD52 anneal inh | NSD2 HMT inh | AF4-AF9 inh
COc1ccc2c3c([nH]c2c1)[C@H](CO)N(C(=O)C1CCCC1)CC31CCN(S(C)(=O)=O)CC1 | 1 | -2 | -14 | x | 5
Cc1cccc(-c2ccc([C@H]3[C@@H](CO)N4C(=O)CN(C(=O)c5cccnc5)C[C@@H]34)cc2)c1 | 0 | 3 | -7 | x | -1
COc1ccc2c3c([nH]c2c1)[C@@H](CO)N(C(=O)NC1CCCC1)CC31CN(S(C)(=O)=O)C1 | x | -3 | 31 | x | -8
Cc1[nH][nH]c(=O)c1C(c1c(C)[nH][nH]c1=O)c1cn(Cc2ccc(Cl)c(Cl)c2)c2ccccc12 | 22 | -30* | -15 | 98* | 9
Cc1ccc(-c2ccc(C3[C@@H]4CN(Cc5cccnc5)C[C@H]3N4)cc2)cc1 (some centres undefined) | 1 | -3 | 53*! | x | 17
O=[N+]([O-])c1ccc(N2CCN(CCOc3nonc3-c3ccccc3)CC2)c(Cl)c1 | -3 | 18 | -11 | x | -6
COc1ccc2c3c([nH]c2c1)[C@H](CO)N(C(=O)c1cccnc1)CC31CCN(C(=O)NC(C)C)CC1 | x | 2 | x | x | 0
O=C(Cc1n[nH]c(=O)c2ccccc12)OCC(=O)N(Cc1ccccc1)Cc1ccccc1 | -2 | -24* | -30 | -6 | -39
O=C(O)C1C2C=CC(C2)C1C(=O)Nc1ccccc1Br (centres undefined) | 48* | 2 | -7 | 1 | 2
O=c1[nH]c(N2CCOCC2)cc2ccccc12 | 96* | -5 | 0 | x | -1
Cc1ccc(C(=O)O)cc1-c1ccc(/C=C2\SC(=O)N(CC(=O)Nc3ccccc3)C2=O)o1 | 35* | 6 | -116 | 19 | -5
O=C(COc1ccc(Br)cc1)NNC(=O)c1cc(S(=O)(=O)N2CCOCC2)ccc1Cl | 4 | -19* | 8 | 1 | -1
Nc1c(C(=O)NCC2CCCO2)sc2nc3c(c(-c4ccco4)c12)CC/C3=C\c1ccco1 (centres undefined) | 42* | -4 | -75 | 12 | 3
CC(=O)NC(CCc1ccc(Cl)c(Cl)c1)c1cccc(O)c(=O)c1 (centres undefined) | 24 | -47 | -30 | 30 | 30*
O=C(Cc1ccccn1)NCC[C@@H]1CC[C@H](NS(=O)(=O)c2ccccc2)[C@@H](CO)O1 | 0 | -1 | -24 | x | 0
C[C@H](CO)N1C[C@H](C)[C@H](CN(C)C(=O)C2CCC2)Oc2ncc(Br)cc2C1=O | x | 10 | x | x | x
C[C@H](CO)N1C[C@H](C)[C@@H](CN(C)Cc2ccc(Oc3ccccc3)cc2)Oc2ccc(NC(=O)CCCN(C)C)cc2CC1=O | 0 | -56 | 57* | x | u
COc1ccc(-n2nc3c(c2NC(=O)c2c(-c4ccccc4Cl)noc2C)CS(=O)(=O)C3)cc1 | 42* | -18 | -1 | -1 | -3
CCc1nc(N2[C@H](CO)[C@H](c3ccccc3-c3ccc(F)cc3)[C@@H]2C#N)sc1C | -4 | -7 | 60* | x | 2
C[n+]1c2n(c3ccccc31)N=C(c1ccc(-c3ccccc3)cc1)CS2 | 0 | -58 | 71* | 23 | 19
Cc1cc(N/N=C/c2ccccc2F)nc(NCc2ccccc2)n1 | 7 | -30* | -40 | -1 | 5
O=C(Nc1n[nH]c(=S)s1)c1ccco1 | -1 | 6 | -65 | x | -5
C[C@H](CO)N1C[C@H](C)[C@H](CN(C)S(=O)(=O)c2cccs2)Oc2c(NC(=O)Nc3ccc(C(F)(F)F)cc3)cccc2C1=O | -1 | -2 | -6 | x | -1
COC(=O)C1=C(O)/C(=C\c2ccc(CNS(=O)(=O)c3ccc(Cl)cc3)o2)N=C1C | 49* | 12 | -56 | -2 | 3
O=C(Cc1cccc2ccccc12)Nc1cc(Cl)ccc1C(=O)O | 1 | -50 | -10 | 0 | -4
SMILES | CASP6 VEID inh | Ecoli rRNA inh | RAD52 anneal inh | NSD2 HMT inh | AF4-AF9 inh
C=CCn1c(SCC(=O)NNC(=S)Nc2ccccc2)nnc1-c1ccccc1 | 0 | -16* | 2 | -1 | 2
C[C@H]1CCCCO[C@@H](CN(C)S(=O)(=O)c2ccccc2)[C@@H](C)CN([C@@H](C)CO)C(=O)c2cc(NS(=O)(=O)c3cn(C)cn3)ccc2O1 | 2 | -2 | -7 | x | 1
O=S(=O)(c1ccc(Cl)cc1)N1CCN(Cc2c[nH]c3ccccc23)CC1 | x | x | x | 5 | x
COc1ccc(NC(=O)N2CCCCN3[C@H](CO)[C@H](c4ccc(C#Cc5ccccn5)cc4)[C@H]3C2)cc1 | -3 | -8 | 66* | x | 17
O=C1NN(c2ccc(Cl)c(Cl)c2)C(=O)/C1=C/c1ccc(-c2ccccc2C(=O)O)o1 | 37* | 18 | -30 | 16 | 5
COc1ccccc1CCNC(=O)c1cc(COc2cccc(C(F)(F)F)c2)on1 | 0 | -34* | -13 | -7 | -1
O=C(CCCCCN1C(=O)[C@@H]2Cc3ccccc3CN2C1=O)Nc1cccc(F)c1 | 2 | -35* | -7 | -2 | -8
Nc1ccc(S(=O)(=O)Nc2cnc3ccccc3n2)cc1 | 9 | 19 | -21 | x | -2
CN(CCOc1ccc(Cl)c(Cl)c1)Cc1ccccc1 | -1 | -30* | -6 | -4 | 10
COc1cccc(CC2(CO)CCCN(Cc3ccccc3Cl)C2)c1 (centres undefined) | 3 | -15 | -39 | 0 | 0
O=C(Nc1nnc(C2=COCCO2)o1)c1ccc(Cc2ccccc2)cc1 | 8 | -46* | -9 | x | -1
COc1ccc(Cl)cc1/C=N/NC(=O)c1c(-c2ccccc2)noc1C | -2 | -17* | -6 | 0 | 0
COC(=O)C1=COC(OC2OC(CO)C(O)C(O)C2O)C2C(C)CC(=O)C12 (centres undefined) | 35* | x | -10 | x | 3
C[C@H]1CN(C)C(=O)c2cc(N)ccc2O[C@H]1CN(C)C(=O)OC(C)(C)C | x | 0 | x | x | x
COc1ccc(-c2cnc(N)nc2-c2ccc(OC)cc2O)cc1 | 0 | -28* | 4 | -1 | x
CCSc1nc(=S)n(Cc2ccccc2)c(C)c1C(C)=O | 0 | -2 | -2 | -2 | 4
Cc1ccccc1NC1=C/C(=N\S(=O)(=O)c2cccs2)c2ccccc2C1=O | x | x | x | 44 | x
O=c1c([N+](=O)[O-])c(N2CCOCC2)c2ccccc2n1Cc1ccccc1 | 0 | -18 | -17 | 2 | 5
COc1cccc(C(=O)Nc2ccc3c(c2)OC[C@H](C)N(CCc2ccccc2)C[C@@H](C)[C@@H](OC)CN(C)C3=O)c1 | -3 | -25*! | -14 | x | 5
COc1ccc(-c2ccc(C3[C@H]4CNC[C@@H]3N4C(=O)Nc3cccc(OC)c3)cc2)cc1 (some centres undefined) | 1 | -5 | 67*! | x | 0
C[C@@H]1CN([C@@H](C)CO)C(=O)c2cccc(NC(=O)C3CCCCC3)c2O[C@H]1CN(C)Cc1ccc2c(c1)OCO2 | -1 | -3 | 19 | x | 6
CN(C)c1ccc(-n2cccc2/C=C/[N+](=O)[O-])cc1 | 2 | 4 | -1 | x | 25*
CN(C)CC/C=C1\c2ccccc2Sc2ccc(Cl)cc21 | 1 | -58 | 46 | x | 24
C[C@@H]1CN([C@H](C)CO)C(=O)c2cc(NS(=O)(=O)c3ccc(F)cc3)ccc2O[C@H]1CN(C)Cc1ccc(Oc2ccccc2)cc1 | 8 | -4 | -25 | x | 4
